# PubChem BioAssay (Tox21)
# Results filed as inconclusive are left out. A call without a number means that no potency is given here. A number with no mark means an inactive call. Active and inactive are the calls of the source. The call rests on the fitted dose curve; in most records, active means well fitted curve in the direction sought with a large enough effect in the repeat runs; inconclusive means weak or mixed curves; inactive means no such curve, though single readings can be large; an effect the other way counts as inactive or inconclusive. Where a SMILES comes first, the peptide text is derived from it.
# How the values were obtained:
# [1] = qHTS assay to identify small molecule agonists of the RXR signaling pathway - cell viability counter screen (AID 1159529); further: series mostly up to about 77 µM; nearly all actives have a fitted effect of over 50% in size
# Summary of the method: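 Compounds dissolved in DMSO were pinned onto HEK 293T cells carrying a beta-lactamase reporter under RXR-alpha control and incubated 16 hr. Cytotoxicity was then quantified by CellTiter-Glo luminescence.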
# [2] = qHTS assay to identify small molecule antagonists of the retinoid acid receptor (RAR) signaling pathway - cell viability counter screen (AID 1159551); further: nearly all actives have a fitted effect of over 35% in size
# Summary of the method: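 Cytotoxicity counter screen: ATP content quantified by CellTiter-Glo luminescence in C3RL4 cells treated 6 hr at 37 C with compound and retinol (1 uM final). Cells plated at 1,000/well and cultured overnight before dosing.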
# [3] = qHTS assay to identify small molecule antagonists of the retinoic acid receptor (RAR) signaling pathway (AID 1159552; further: nearly all actives have a fitted effect of over 50% in size)
# Summary of the method: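 Test chemicals and DMSO controls were pin-transferred onto C3RL4 cells a day after seeding; retinol (1 uM final) followed at once. Luminescent reporter output was quantified after 6 hr of co-incubation and 30 min with detection reagent.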
# [4] = qHTS assay to identify small molecule agonists of the retinoic acid receptor (RAR) signaling pathway (AID 1159553); further: potency means the concentration at half of the fitted maximal effect
# Summary of the method: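 Luminescence was measured 30 min after luciferase reagent addition at room temperature. Before that, C3RL4 reporter cells (1,000 per well, plated overnight) were treated with compound for 6 hr at 37 C and 5% CO2.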
# [5] = qHTS assay to identify small molecule antagonists of the estrogen related receptor (ERR) signaling pathway from Tox21 library - cell viability counter screen (AID 1224834); further: nearly all actives have a fitted effect of over 30% in size
# Summary of the method: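 CellTiter-Fluor fluorescence, read after 30 min at 37 C, measures viability of ERR cells. Cells plated at 2,000/well and incubated 6 h before pin-tool compound addition, then exposed 17.5 hours at 37 C.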
# [6] = molecular target: Luciferin 4-monooxygenase (Photinus pyralis) (UniProt P08659); assay: qHTS assay to identify small molecule inhibitors of firefly luciferase (AID 1224835); further: nearly all actives have a fitted effect of over 25% in size; further: potency means the concentration at half of the fitted maximal effect
# Summary of the method: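 Biochemical qHTS: compounds run as interplate titrations against purified firefly enzyme, with D-luciferin and ATP each at its KM concentration. Light output recorded by CCD imaging.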
# [7] = qHTS assay to identify small molecule agonists of the constitutive androstane receptor (CAR) signaling pathway - cell viability counter screen (AID 1224836); further: series mostly up to about 92 µM; nearly all actives have a fitted effect of over 45% in size
# Summary of the method: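 23 h treatment, 37 C, 5% CO2. Cell line: HepG2 stably expressing hCAR with a CYP2B6-2.2kb construct. Co-treatment: PK11195, 0.75 uM final. Read-out: CellTiter-Fluor fluorescence intensity.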
# [8] = qHTS assay to identify small molecule antagonists of the constitutive androstane receptor (CAR) signaling pathway - cell viability counter screen (AID 1224837); further: series mostly up to about 92 µM; nearly all actives have a fitted effect of over 45% in size
# Summary of the method: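 Cytotoxicity counter-screen: CellTiter-Fluor fluorescence after 23 h compound exposure (15-point qHTS) in double-stable HepG2-CYP2B6-hCAR cells, with 50 nM CITCO added.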
# [9] = molecular target: Nuclear receptor subfamily 1 group I member 3 (Homo sapiens) (UniProt Q14994); assay: qHTS assay to identify small molecule antagonists of the constitutive androstane receptor (CAR) signaling pathway (AID 1224838);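 further: HepG2 cells stably expressing hCAR with CYP2B6 luciferase reporter stimulated by CITCO; nearly all actives have a fitted effect of over 40% in size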
# Summary of the method: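 Antagonism measured as luciferase signal (ONE-Glo, 30 min, room temperature) in CAR-stimulated cells: HepG2-CYP2B6-hCAR double-stable line exposed 24 hr at 37 C to compound in a 15-point series plus 50 nM CITCO.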
# Nuclear receptor subfamily 1 group I member 3 (Homo sapiens), sequence (Q14994 whole entry, looked up): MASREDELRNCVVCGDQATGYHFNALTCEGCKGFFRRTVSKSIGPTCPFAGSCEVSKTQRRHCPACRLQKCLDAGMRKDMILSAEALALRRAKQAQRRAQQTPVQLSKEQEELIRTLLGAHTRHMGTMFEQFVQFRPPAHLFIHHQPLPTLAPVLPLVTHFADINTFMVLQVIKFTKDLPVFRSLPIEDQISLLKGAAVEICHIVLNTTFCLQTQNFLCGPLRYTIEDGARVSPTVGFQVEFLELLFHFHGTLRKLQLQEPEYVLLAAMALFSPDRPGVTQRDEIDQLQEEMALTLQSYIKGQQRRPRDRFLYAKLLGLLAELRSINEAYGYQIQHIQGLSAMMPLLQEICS
# Luciferin 4-monooxygenase (Photinus pyralis), sequence (P08659 whole entry, looked up): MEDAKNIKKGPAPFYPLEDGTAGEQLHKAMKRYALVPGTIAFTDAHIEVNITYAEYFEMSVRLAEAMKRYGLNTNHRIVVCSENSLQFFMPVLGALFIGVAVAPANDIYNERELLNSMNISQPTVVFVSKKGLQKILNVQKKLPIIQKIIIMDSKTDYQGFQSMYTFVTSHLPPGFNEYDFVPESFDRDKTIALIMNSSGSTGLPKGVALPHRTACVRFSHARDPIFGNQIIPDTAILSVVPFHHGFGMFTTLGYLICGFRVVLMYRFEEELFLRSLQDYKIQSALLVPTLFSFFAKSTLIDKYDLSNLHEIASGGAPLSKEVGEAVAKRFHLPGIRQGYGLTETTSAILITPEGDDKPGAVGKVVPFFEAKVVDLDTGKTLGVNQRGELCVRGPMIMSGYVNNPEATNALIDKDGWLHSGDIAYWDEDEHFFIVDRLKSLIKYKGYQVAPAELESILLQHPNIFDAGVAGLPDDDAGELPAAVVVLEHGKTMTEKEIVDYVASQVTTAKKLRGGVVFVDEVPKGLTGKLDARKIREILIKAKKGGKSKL
SMILES,outcome [1],outcome [2],outcome [3],Potency [4],outcome [5],Potency [6],outcome [7],outcome [8],Potency [9]
CC(=O)N[C@@H](CO)C(=O)N[C@@H](CC(=O)O)C(=O)N[C@@H](CCCCN)C(=O)N1CCC[C@H]1C(=O)O (Ac-SDKP-OH),inactive,inactive,inactive,inactive,inactive,inactive,inactive,inactive,inactive
c1ccc2c(CC3=NCCN3)cccc2c1,inactive,inactive,inactive,inactive,inactive,inactive,inactive,inactive,inactive
C/C=C(\C)C(=O)OCCc1ccccc1,inactive,inactive,inactive,27.3 µM (active),inactive,7.1 µM (active),inactive,inactive,inactive
CCCCSCCCC,inactive,inactive,inactive,inactive,inactive,inactive,inactive,inactive,inactive
CCC(C)C(=O)OCCc1ccccc1 (centres undefined),inactive,inactive,inactive,inactive,inactive,50.2 µM (active),inactive,inactive,inactive
CC1=C(O)C(=O)C(C)O1 (centres undefined),inactive,–,inactive,inactive,inactive,inactive,inactive,inactive,inactive
COc1cc2c(cc1OC)C(=O)C(CC1CCN(Cc3ccccc3)CC1)C2 (centres undefined),inactive,inactive,inactive,inactive,inactive,inactive,inactive,inactive,inactive
Cc1cc(C)c(C(=O)O)c(C)c1,inactive,inactive,inactive,–,inactive,inactive,–,inactive,inactive
NCCOCCN,inactive,–,inactive,inactive,inactive,inactive,inactive,inactive,inactive
CC(C)COC(=O)c1ccccc1,inactive,inactive,inactive,inactive,inactive,inactive,inactive,inactive,inactive
CC/C=C\CCOC(=O)c1ccccc1O,inactive,–,inactive,inactive,inactive,17.8 µM (active),inactive,inactive,inactive
CC1=C(C(=O)O)N2C(=O)[C@@H](NC(=O)[C@H](N)c3ccccc3)[C@H]2SC1,inactive,inactive,inactive,inactive,inactive,inactive,inactive,inactive,inactive
CC1OCCC1=O (centres undefined),inactive,–,inactive,inactive,inactive,inactive,inactive,inactive,–
CSc1cnccn1,inactive,inactive,inactive,–,inactive,inactive,inactive,inactive,–
Fc1ccccc1,inactive,inactive,inactive,–,inactive,inactive,inactive,inactive,inactive
CCC(=O)Oc1ccc2c(c1)CC[C@@H]1[C@@H]2CC[C@@]2(C)[C@H]1C[C@@H](OC(=O)CC)[C@@H]2OC(=O)CC,inactive,inactive,inactive,inactive,inactive,inactive,inactive,inactive,inactive
